# PubChem BioAssay
# Values without a mark were called inactive. No rule for the calls is given here.
# Target: Pantothenate synthetase (Mycobacterium tuberculosis (strain ATCC 25618 / H37Rv)) (UniProt P9WIL5)
# Assay: Coupled enzyme confirmation of inhibitors against recombinant Mtb PanC (AID 375);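 also: 0% = full reaction with vehicle and 100% = no enzyme background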
# Details: coupled enzyme assay; at 10 µM, active compounds read high
# Sequence of Pantothenate synthetase (Mycobacterium tuberculosis (strain ATCC 25618 / H37Rv)) (P9WIL5 whole entry, looked up): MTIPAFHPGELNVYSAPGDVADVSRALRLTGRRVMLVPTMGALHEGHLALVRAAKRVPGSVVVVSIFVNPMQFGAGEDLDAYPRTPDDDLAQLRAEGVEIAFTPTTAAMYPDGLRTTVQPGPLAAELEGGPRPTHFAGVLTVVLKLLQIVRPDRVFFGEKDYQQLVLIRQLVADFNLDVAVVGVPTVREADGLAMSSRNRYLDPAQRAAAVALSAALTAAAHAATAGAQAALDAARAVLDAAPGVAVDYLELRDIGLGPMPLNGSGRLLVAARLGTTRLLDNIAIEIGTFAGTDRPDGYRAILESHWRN
row,SMILES,inhibition
1,O=c1oc2cc(O)ccc2c2oc3cc(O)ccc3c12,7%
2,O=C(NCCCn1ccnc1)c1csc2ccccc12,7%
3,CC(=O)c1c(O)cc(C)n(Nc2nc(C)cc(C)n2)c1=O,0%
4,CCC(C)(C)NC(=O)CN(Cc1ccc2c(c1)OCO2)C(=O)CCC(=O)Nc1ccccn1,3%
5,CCc1ccccc1NC(=O)C(CC)Sc1nc2cc3c(cc2c(=O)n1Cc1ccco1)OCO3 (stereo not given),0%
6,CCOC(=O)C1C2C=CC3(CN(Cc4ccco4)C(=O)C13)O2 (stereo not given),0%
7,CCCC(=O)Nc1ccc(OCC(=O)OC)cc1,5%
8,Cc1cc(C)c2cc3c(ccn3C3OC[C@H](O)[C@H](O)[C@H]3O)cc2n1 (stereo not given in full),4%
9,CC1(C)NC(=O)N(CCCOc2ccc(Br)cc2Cl)C1=O,0%
10,O=C(NCc1ccco1)c1cccc(S(=O)(=O)N2CCCCC2)c1,0%
11,O=S(=O)(c1cc(Cl)ccc1Br)N1CCOCC1,0%
12,CCc1cc2c(=O)c(-c3nc4ccccc4[nH]3)coc2c(CN2CCC(C)CC2)c1O,4%
13,Cn1nnc2cc(C(=O)N3CCCCCC3)ccc21,0%
14,CCOc1ccccc1NC(=O)N1CCCC1C(=O)Nc1nnc(CC)s1 (stereo not given),0%
15,CCN(CC)S(=O)(=O)c1ccc2c(c1)nc(SCC(=O)NC1CC1)n2-c1ccccc1OC,0%
16,Cc1c2cnn(CC(=O)N3CCN(c4ncccn4)CC3)c(=O)c2c(C)n1Cc1ccc(F)cc1,0%
17,CCOC(=O)N1CCN(C(=O)c2cn(CC)c3cc(N4CCN(C)CC4)c(F)cc3c2=O)CC1,0%
18,COc1ccc(-c2cc(O)cc(O)c2)cc1,0%
19,CC1(C)CC(=O)C=C(NCc2ccncc2)C1,0%
20,CC(=O)C1=C(O)C(=O)N(Cc2ccco2)C1c1ccc(F)cc1 (stereo not given),10%

row,SMILES,inhibition
1,CC(C)(C)NC(=O)CN(C(=O)C1CSC(=O)C1)c1ccc2c(c1)OCCO2 (stereo not given),0%
2,O=C1CC(c2cccs2)CC2=C1C(c1ccccc1)n1ncnc1N2 (stereo not given),3%
3,COc1ccccc1-c1ccc(Nc2cccc(C(C)=O)c2)nn1,0%
4,COCCN(C(=O)c1csnn1)C(C(=O)NC1CCCCC1)c1cccs1 (stereo not given),2%
5,CCOC(=O)N1CCN(C(=O)COc2ccc(S(=O)(=O)NC3CCCCC3)cc2C)CC1,2%
6,CNCCCC12CCC(c3ccccc31)c1ccccc12,0%
7,CN1C(=O)NC(NC(=O)C2CCCCC2)(C(F)(F)F)C1=O (stereo not given),0%
8,CC(C)(NC(=O)N1CCCC1)c1cccc(C(C)(C)NC(=O)N2CCCC2)c1,0%
9,Cc1ccc2cc(CN(CC3CCCO3)S(=O)(=O)c3ccc4c(c3)OCCO4)c(=O)[nH]c2c1C (stereo not given),2%
10,COCCN1C(=O)C(=O)/C(=C(/O)c2cccc(OC)c2)C1c1ccncc1 (stereo not given),1%
11,CC1(C)S[C@@H]2[C@H](NC(=O)[C@H](N)c3ccccc3)C(=O)N2[C@H]1C(=O)O,2%
12,CN1CC=C2C(C#N)=C(N)C(C#N)(C#N)C(c3cccc(Cl)c3Cl)C2C1 (stereo not given),0%
13,CCOC(=O)c1sc(NS(=O)(=O)c2ccc(NC(C)=O)cc2)nc1C,0%
14,CCN(Cc1ccccc1)C(c1ccncc1)c1nnnn1C(C)(C)C (stereo not given),0%
15,COc1ccc(CSCCN)cc1Cl,0%
16,Cc1nc2c(-c3ccccc3)c(C)[nH]n2c(=O)c1Cl,0%
17,Clc1cccc(-c2nn3c(Cn4cnc5ccccc54)nnc3s2)c1,0%
18,CCOC(=O)c1[nH]c(C)c(C(=O)Nc2ccc(C)cc2C)c1C,1%
19,c1ccc2c(c1)Cc1cc(CN3CCOCC3)ccc1-2,3%
20,Cn1cc(CC(=O)Nc2cccc(C#N)c2)c2ccccc21,6%
